Laboratory results taken from PubChem BioAssay (NCI).
Compounds without any hit were thinned out: in the full panel of roughly 83,000, 20% have a hit.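 Single-concentration screen, 48 h exposure, 96-well plates. Endpoint: percent growth. Below 10 = active.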 Active and inactive are the calls of the source.

System: M14 melanoma
Assay: NCI-60 one-dose screen, 48 h (100 = growth as untreated, 0 = no growth, -100 = all killed)
Details: 10 µM unless noted
Description: Growth inhibition of the M14 human tumor cell line is measured as a screen for anti-cancer activity. Cells are grown in 96 well plates and exposed to the test compound for 48 hours. Compounds are tested at a single concentration, which is 10^-5 M for most compounds. The reported endpoint is percent growth (GI% or GIPRCNT), where numbers from 0 - 100% represent growth inhibition, and numbers from -100% - 0 represent cell death. For example, a value of 40 represents 60% growth inhibition. A value of 0 means no net growth occurred over the course of the experiment. A value of -40 indicates 40% of cells at the beginning of the experiment died by the end of the experiment. A value of -100 means all cells are dead at the end of the experiment.
NCI-60 Human Tumor Cell Lines Screen was performed using the standard one-dose NCI protocol, which is described in more detail at https://dtp.cancer.gov/discovery_development/nci-60/default.htm.
Compounds with GIPRCNT values below 10 were considered active. Activity score was based on GIPRCNT using the following formula: […]
Score is 0 for GIPRCNT values of 100 or above, 50 for GIPRCNT values of 0, and 100 for GIPRCNT values of -100.

`O=C(CCCCCCN1CC(=O)N2[C@@H](c3cccs3)c3[nH]c4ccccc4c3C[C@H]2C1=O)NO` was tested. Which growth did it give?
The growth was 84.3% (inactive).

`COc1cc(-c2nc(-c3ccccc3)[nH]c2-c2ccnc(NCCCNS(=O)(=O)c3ccc(C(F)(F)F)cc3)n2)ccc1Cl` was tested. Which growth did it give?
The growth was 18.7% (inactive).

With `CSc1ccc(/C(=N/N=C(N)N)c2ccc(F)cc2)cc1` as the compound, how does the growth read?
Its growth is 3.79% (active).

Which growth does the source give for `CN1CCN(c2ccc(Nc3nc(NCCCNS(=O)(=O)c4cccc(F)c4)c4sccc4n3)cc2)CC1` here?
The growth was -62.2% (active).

With `c1ccc(-c2cn3c(-c4c[nH]c5ccccc45)csc3n2)cc1` as the compound, how does the growth read?
Its growth is 73% (inactive).

With `CCc1cc2c(cc1Cl)nc1c(=O)[nH]c(=O)nc-1n2CCOCC(C)(C)C` as the compound, how does the growth read?
Its growth is 61.8% (inactive).

How did the growth turn out when `C#C[C@]1(O)CC[C@H]2[C@@H]3CC=C4c5sc(Nc6cc(Cl)ccc6OC)nc5CC[C@]4(C)[C@H]3CC[C@@]21C` was run?
Its growth is -51.7% (active).

`CNC(=O)c1cc(N2CCc3cc(NC(=O)Nc4ccc(N5CCOCC5)c(C(F)(F)F)c4)ccc32)ccn1` was tested. Which growth did it give?
Its growth is 17% (inactive).

How did the growth turn out when `Brc1cc(-c2cc(-c3ccc4c(c3)OCCO4)[nH]n2)cs1` was run?
Its growth is 35% (inactive).

For `Cc1ccc(-c2cc3nc(C(Cl)Cl)nc(-c4ccc(S(=O)(=O)N(C)C)cc4)n3n2)cc1`, which growth is on record?
Its growth is 93.1% (inactive).

With `COc1cc(NC(=O)Nc2cccc(-c3cc(=O)c4c(OC)c(OC)c(OC)cc4o3)c2)cc(OC)c1OC` as the compound, how does the growth read?
The growth was 55.3% (inactive).

For `C=C(C)[C@@H]1CC[C@]2(COCCCNCCCN)CC[C@]3(C)[C@H](CC[C@@H]4[C@@]5(C)CC[C@H](O)C(C)(C)[C@@H]5CC[C@]43C)[C@@H]12`, which growth is on record?
The growth was -90.3% (active).

Which growth does the source give for `Cc1cc2nc3c4cc(C#N)ccc4n(CCN(C)C)c3nc2cc1C` here?
Its growth is -83.3% (active).

With `COC(=O)c1cccc(NC2=C(Cl)C(=O)C(C)=C(C)C2=O)c1` as the compound, how does the growth read?
Its growth is 92.3% (inactive).

Which growth does the source give for `Cc1[nH]c(C(=O)Nc2ccc(S(=O)(=O)N3CCCCC3)cc2OCCOCCOCCOCCOCCOCCOCCOCCOCCOc2cc(S(=O)(=O)N3CCCCC3)ccc2NC(=O)c2[nH]c(C)c3c2CCCCC3=O)c2c1C(=O)CCCC2` here?
Its growth is 14% (inactive).

How did the growth turn out when `CCOC(=O)c1cccc(NC2=C(Cl)C(=O)c3nc(C)ccc3C2=O)c1` was run?
The growth was 96.4% (inactive).

`COc1ccc(/C=N/NC(=O)CSc2nc(-c3cnccn3)cc(-c3cccs3)c2C#N)cc1` was tested. Which growth did it give?
The growth was 77.4% (inactive).

Which growth does the source give for `CC[C@]12CC(C(=O)OC)=C3Nc4ccccc4[C@@]34CCN(C14)[C@@H]1c3cc4c(cc3O[C@@H]1[C@H]2O)NC1=C(C(=O)OC)C[C@@]2(CC)C3N(CC[C@@]143)C[C@H]1O[C@H]12` (stereo not given in full) here?
The growth was 17.6% (inactive).

Which growth does the source give for `COc1cc(-c2nc(-c3ccccc3)[nH]c2-c2ccnc(NCCCNS(=O)(=O)c3ccc(C)cc3)n2)ccc1F` here?
The growth was 77.7% (inactive).

Which growth does the source give for `COc1ccc(/C=N/N=C(/c2ccccc2)c2ccc3nc(-c4ccc(Cl)cc4)[nH]c3c2)cc1` here?
Its growth is 75.3% (inactive).

How did the growth turn out when `CCCCCCNC(=O)Oc1ccc(/C(=C(/C)c2ccc(Cl)cc2)c2ccc(OCCN3CCCCCC3)cc2)cc1` was run?
The growth was 30.9% (inactive).

With `CCCCCc1ccc(S(=O)(=O)Nc2cc(-c3csc(N)n3)ccc2OC)cc1` as the compound, how does the growth read?
The growth was 103% (inactive).

For `CCN(CC)c1ccc(/C=N/NC(=O)c2ccc(S(N)(=O)=O)cc2)c(O)c1`, which growth is on record?
Its growth is 1.08% (active).

Which growth does the source give for `CN1CCN(Cc2ccc(NC(=O)c3cncc(C#Cc4cnc5ccc(OCCCS(C)(=O)=O)nn45)c3)cc2C(F)(F)F)CC1` here?
The growth was -78.9% (active).

With `Cc1ccc([C@H]2c3[nH]c4ccccc4c3C[C@H]3C(=O)N(CCCCCCC(=O)NO)CC(=O)N23)s1` as the compound, how does the growth read?
Its growth is 63.5% (inactive).

`Cc1[nH]c(C(=O)Nc2ccccc2OCc2cccc(C(=O)NC3CCNC3)c2)c(Cl)c1Cl` (stereo not given) was tested. Which growth did it give?
The growth was 24.1% (inactive).

For `COc1ccc(N2CCN(C3=C(Cl)C(=O)c4ncccc4C3=O)CC2)cc1`, which growth is on record?
Its growth is 45.6% (inactive).

Which growth does the source give for `Cc1[nH]c(C(=O)Nc2ccc(C(=O)NCC3CCNCC3)cc2OC(C)C)c(Cl)c1Cl` here?
The growth was 62.4% (inactive).

With `Cc1ccc(NC(=O)/C=C/c2ccc(OCCCOc3ccc4c(C)cc(=O)oc4c3)cc2)cc1` as the compound, how does the growth read?
The growth was 88.3% (inactive).

For `N#C/C(=C\c1ccc(-c2ccc(Cl)cc2)o1)C(=O)Nc1ncc(Cc2ccc(Br)cc2)s1`, which growth is on record?
The growth was 10.2% (inactive).

For `C#CCn1cc(/C=N/Nc2nc(-c3ccc(Br)cc3)cs2)c2ccccc21`, which growth is on record?
Its growth is 93.9% (inactive).

With `CCOC(=O)c1cccc(NC2=C(Cl)C(=O)C(C)=C(C)C2=O)c1` as the compound, how does the growth read?
Its growth is 100% (inactive).

For `C#Cc1nc(/C=C/C(=O)NO)cs1`, which growth is on record?
The growth was 70.3% (inactive).

Which growth does the source give for `Cc1[nH]c(C(=O)Nc2ccccc2OCc2cccc(C(=O)NC3CCCNC3)c2)c(Cl)c1Cl` (stereo not given) here?
The growth was -87% (active).

For `COc1ccc(C2CC(c3cccc(OCCCCOc4cccc(C5=NOC(c6ccc(OC)cc6)C5)c4)c3)=NO2)cc1` (stereo not given), which growth is on record?
Its growth is 90.5% (inactive).

For `O=c1c2cc(-c3ccc(F)cc3F)ccc2n(O)c(=O)n1-c1cccc(C(F)(F)F)c1`, which growth is on record?
Its growth is 17.6% (inactive).

`COc1ccc(C(C)=C(c2ccc(OCCN3CCCCCC3)cc2)c2ccc(OCCN3CCCCCC3)cc2)cc1` was tested. Which growth did it give?
The growth was -89.5% (active).

Which growth does the source give for `CS(=O)(=O)c1ccc(/C(=N/N=C(N)N)c2ccc(F)cc2)cc1` here?
The growth was 67.2% (inactive).

For `O=C(CSc1nc2ccccc2c(=O)n1-c1ccccc1)Nc1ccc(S(=O)(=O)Nc2nccs2)cc1`, which growth is on record?
Its growth is 78.6% (inactive).

With `O=C(Nc1cccc(C(F)(F)F)c1)N1CCN(c2cc(-c3cn(-c4ccccc4)nc3-c3cccc(O)c3)ccn2)CC1` as the compound, how does the growth read?
The growth was 41.2% (inactive).
